# Results reported in the supplement of paper PMC6658780.
# Counter-ions that a name gives are not always drawn. ± gives the standard deviation of the averaged measurements.
# Tested on: Escherichia coli ATCC BAA-2469
# Assay: percent growth inhibition of drug + antibiotic vs DMSO control; higher = more growth inhibition
# Conditions: antibiotic (0.125x MIC): ciprofloxacin; 7 µM
# Method: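 Prestwick drugs tested at 20 uM and 7 uM with an antibiotic at 0.125x MIC (16 mg/L when MIC >128 mg/L) against E. coli ATCC BAA-2469 (NDM-1) in CAMHB, 384-well plates, duplicate runs. Percent growth inhibition was computed from OD600 (24 h minus 0 h) relative to DMSO wells. Drug + DMSO-only wells are also given. […]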
row,SMILES,percent growth inhibition [%]
1,COC(=O)N/N=C/c1c[n+]([O-])c2ccccc2[n+]1[O-] [Carbadox],35.21 ± 0.15
2,Nc1ccn([C@@H]2O[C@H](CO)[C@@H](O)C2(F)F)c(=O)n1 [Gemcitabine],23.1 ± 11
3,Nc1ncn(C2OC(CO)C(O)C2O)c(=O)n1 (stereo not drawn) [Azacytidine-5],99.1 ± 2.6
4,CN(C)c1ccc(O)c2c1C[C@H]1C[C@H]3[C@H](N(C)C)C(O)=C(C(N)=O)C(=O)[C@@]3(O)C(O)=C1C2=O [Minocycline hydrochloride],36.9 ± 6.3
5,Cc1nnc(NS(=O)(=O)c2ccc(N)cc2)s1 [Sulfamethizole],9.62 ± 10

# Same assay, conditions: antibiotic (0.125x MIC): ciprofloxacin; 20 µM
row,SMILES,percent growth inhibition [%]
1,COC(=O)N/N=C/c1c[n+]([O-])c2ccccc2[n+]1[O-] [Carbadox],68.9 ± 6.1
2,O=C1OCCN1/N=C/c1ccc([N+](=O)[O-])o1 [Furazolidone],102 ± 2.7
3,Nc1ncn(C2OC(CO)C(O)C2O)c(=O)n1 (stereo not drawn) [Azacytidine-5],101 ± 3
4,CN(C)c1ccc(O)c2c1C[C@H]1C[C@H]3[C@H](N(C)C)C(O)=C(C(N)=O)C(=O)[C@@]3(O)C(O)=C1C2=O [Minocycline hydrochloride],101 ± 3.3
5,Cc1nnc(NS(=O)(=O)c2ccc(N)cc2)s1 [Sulfamethizole],4.47 ± 6

# Same assay, conditions: antibiotic (0.125x MIC): gentamicin; 7 µM
row,SMILES,percent growth inhibition [%]
1,COC(=O)N/N=C/c1c[n+]([O-])c2ccccc2[n+]1[O-] [Carbadox],46.5 ± 17
2,CO/N=C(\C(=O)N[C@@H]1C(=O)N2C(C(=O)O)=C(COC(N)=O)CS[C@H]12)c1ccco1 [Cefuroxime sodium salt],-0.221 ± 4.4
3,Oc1c(Cl)cc(Cl)c(Cl)c1Cc1c(O)c(Cl)cc(Cl)c1Cl [Hexachlorophene],21.4 ± 16
4,COc1ccc2c(c1)c(CC(=O)OCC(=O)O)c(C)n2C(=O)c1ccc(Cl)cc1 [Acemetacin],2.64 ± 1.7
5,CCOC(=O)c1ccc(OC(=O)CCCCCNC(=N)N)cc1 [Gabexate mesilate],4.82 ± 3.7
6,CCCCNc1c(C(=O)OCC)c(C)nc2c1cnn2CC [Tracazolate hydrochloride],0.683 ± 0.77
7,CO[C@H]1/C=C/O[C@@]2(C)Oc3c(C)c(O)c4c(c3C2=O)C2=NC3(CCN(CC(C)C)CC3)NC2=C(NC(=O)/C(C)=C\C=C\[C@H](C)[C@H](O)[C@@H](C)[C@@H](O)[C@@H](C)[C@H](OC(C)=O)[C@@H]1C)C4=O [Rifabutin],86.11 ± 0.8
8,CCN(CC)CCNC(=O)c1cc(Br)c(N)cc1OC [Bromopride],1.42 ± 2.4
9,OCCN1CCN(CCCN2c3ccccc3Sc3ccc(C(F)(F)F)cc32)CC1 [Fluphenazine dihydrochloride],1.67 ± 0.74
10,Cc1c(N(C)C)c(=O)n(-c2ccccc2)n1C [Amidopyrine],0.636 ± 5.5
11,CN(C)c1ccc(O)c2c1C[C@H]1C[C@H]3[C@H](N(C)C)C(O)=C(C(N)=O)C(=O)[C@@]3(O)C(O)=C1C2=O [Minocycline hydrochloride],38.6 ± 5.5
12,N[C@@H]1CCCCN(c2c(F)cc3c(=O)c(C(=O)O)cn(C4CC4)c3c2Cl)C1 [Besifloxacin hydrochloride],6.28 ± 5.6
13,O=C(Nc1ccc([N+](=O)[O-])cc1Cl)c1cc(Cl)ccc1O [Niclosamide],10.1 ± 2
14,Nc1nnc(-c2cccc(Cl)c2Cl)c(N)n1 [Lamotrigine],7.06 ± 4.8

# Same assay, conditions: antibiotic (0.125x MIC): gentamicin; 20 µM
row,SMILES,percent growth inhibition [%]
1,COC(=O)N/N=C/c1c[n+]([O-])c2ccccc2[n+]1[O-] [Carbadox],85 ± 3.9
2,CO[C@H]1/C=C/O[C@@]2(C)Oc3c(C)c(O)c4c(c3C2=O)C2=NC3(CCN(CC(C)C)CC3)NC2=C(NC(=O)/C(C)=C\C=C\[C@H](C)[C@H](O)[C@@H](C)[C@@H](O)[C@@H](C)[C@H](OC(C)=O)[C@@H]1C)C4=O [Rifabutin],114 ± 20
3,O=C1OCCN1/N=C/c1ccc([N+](=O)[O-])o1 [Furazolidone],113 ± 20
4,Cc1cccc(C)c1NC(=O)C1CCCCN1C (stereo not drawn) [Mepivacaine hydrochloride],1.04 ± 3.1
5,CN(C)c1ccc(O)c2c1C[C@H]1C[C@H]3[C@H](N(C)C)C(O)=C(C(N)=O)C(=O)[C@@]3(O)C(O)=C1C2=O [Minocycline hydrochloride],84.6 ± 15

# Same assay, conditions: antibiotic (0.125x MIC): meropenem; 7 µM
row,SMILES,percent growth inhibition [%]
1,COC(=O)N/N=C/c1c[n+]([O-])c2ccccc2[n+]1[O-] [Carbadox],39.9 ± 16
2,CCCCCCCCNC(C)C(O)c1ccc(SC(C)C)cc1 (stereo not drawn) [Suloctidil],1.25 ± 3.5
3,CO[C@H]1/C=C/O[C@@]2(C)Oc3c(C)c(O)c4c(c3C2=O)C2=NC3(CCN(CC(C)C)CC3)NC2=C(NC(=O)/C(C)=C\C=C\[C@H](C)[C@H](O)[C@@H](C)[C@@H](O)[C@@H](C)[C@H](OC(C)=O)[C@@H]1C)C4=O [Rifabutin],97.8 ± 1.9
4,N[C@@H]1CCCCN(c2c(F)cc3c(=O)c(C(=O)O)cn(C4CC4)c3c2Cl)C1 [Besifloxacin hydrochloride],2.23 ± 6.8
5,Cc1cc(N)c2ccccc2[n+]1CCCCCCCCCC[n+]1c(C)cc(N)c2ccccc21 [Dequalinium dichloride],-1.34 ± 1.8

# Same assay, conditions: antibiotic (0.125x MIC): meropenem; 20 µM
row,SMILES,percent growth inhibition [%]
1,COC(=O)N/N=C/c1c[n+]([O-])c2ccccc2[n+]1[O-] [Carbadox],78.3 ± 7.7
2,CO[C@H]1/C=C/O[C@@]2(C)Oc3c(C)c(O)c4c(c3C2=O)C2=NC3(CCN(CC(C)C)CC3)NC2=C(NC(=O)/C(C)=C\C=C\[C@H](C)[C@H](O)[C@@H](C)[C@@H](O)[C@@H](C)[C@H](OC(C)=O)[C@@H]1C)C4=O [Rifabutin],111 ± 12
3,O=C1OCCN1/N=C/c1ccc([N+](=O)[O-])o1 [Furazolidone],113 ± 20
4,Cc1cc(N)c2ccccc2[n+]1CCCCCCCCCC[n+]1c(C)cc(N)c2ccccc21 [Dequalinium dichloride],34.5 ± 0.8
